# Laboratory results reported in PubChem BioAssay (NCATS).
# Unmarked numbers belong to inactive results. Inconclusive results are not listed. Calls of active or inactive are those of the source. Calls follow the shape of the dose curve; as a rule, active = well fitted curve in the direction sought with a large enough effect; inconclusive = small, poorly fitted or top-dose-only effect, or another doubt; inactive = no such curve, though single readings can be large; an effect the other way counts as inactive or inconclusive.
# Experiments:
# [1] = system: Zika virus NS2B-NS3 protease (linked construct); test: Primary screen NINDS Rhodamine qHTS for Zika virus inhibitors (AID 1347160); also: nearly all actives have a fitted effect of over 55% in size; as to activity change, negative = inhibition: % is scaled to controls: 0 for no effect and ±100 for the full control effect
# In short: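 Kinetic fluorescence (Ex 480 nm, Em 540 nm) over 15 min with 1.5 microM Rhodamine110 peptide and 25 nM linked protease.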
# [2] = Primary qHTS for inhibitors of nuclear receptor binding SET domain protein 2 (NSD2) in an isogenic RCH-ACV NSD2 p.E1099K mutant (9B) (AID 1645876); also: nearly all actives have a fitted effect of over 70% in size; also: potency is read from the fitted curve at half-maximal effect
# [3] = Primary qHTS for inhibitors of nuclear receptor binding SET domain protein 2 (NSD2) in an RCH-ACV wild type WT cells (2C) (AID 1645877); also: nearly all actives have a fitted effect of over 70% in size; also: potency is read from the fitted curve at half-maximal effect; as to activity change, negative = cell killing: % is scaled to controls: 0 for no effect and ±100 for the full control effect
# [4] = molecular target: Phospholipid hydroperoxide glutathione peroxidase GPX4 (Homo sapiens) (UniProt P36969); test: Primary qHTS Assay for Inhibitors of Recombinant Selenoprotein Glutathione Peroxidase 4 (GPX4) (AID 1845192); also: % is scaled to controls: 0 for no effect and ±100 for the full control effect; nearly all actives have a fitted effect of over 65% in size
# In short: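 GR-coupled assay: recombinant GPX4 preincubated 30 min with compound at room temperature; final 200 nM GPX4, 1 mM GSH, 0.5 mM cumene hydroperoxide, 0.5 mM NADPH, 100 nM GR, 0.01% BSA, pH 7.5 Tris. NADPH fluorescence (340/450 nm) read at 0 and 15 min.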
# [5] = molecular target: Luciferin 4-monooxygenase (Photinus pyralis) (UniProt P08659); test: Primary firefly luciferase (FLuc) qHTS assay for identification of artifact compounds. (AID 1845220); conditions: outcome: dose series up to 54.1 µM unless noted; also: nearly all actives have a fitted effect of over 60% in size;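 as to activity change, negative = inhibition: plate controls were DMSO vehicle for no effect and no enzyme for full effect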
# In short: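 Titrated compounds were incubated 15 min at RT, protected from light, with luciferin and ATP at 10 uM; reaction started with 10 nM FLuc, luminescence imaged at 5 min, and concentration-response fitted by Hill equation.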
# [6] = Primary fluorescence-based thiol-reactive (MSTI) qHTS assay for identification of artifact compounds. (AID 1845221); also: nearly all actives have a fitted effect of over 65% in size; also: potency is read from the fitted curve at half-maximal effect;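 as to activity change, negative = thiol reactive: thiol-reactive compounds lower the probe fluorescence signal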
# In short: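 qHTS titration of compound; 4 uM MSTI, PBS pH 7.4, 2% DMSO; 1 h RT, dark; fluorescence 525/598 nm; normalized to Acetyl-MSTI and MSTI; 4-parameter Hill fit.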
# [7] = system: Nanoluciferase (engineered Oplophorus gracilirostris luciferase); test: Primary Nanoluciferase (NLuc) qHTS assay for identification of artifact compounds. (AID 1845222);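 also: NLuc secreted into diluted conditioned medium of S16 cells; 0% = DMSO and -100% = no enzyme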
# In short: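 qHTS format, against NLuc in S16 cell-conditioned medium. Nano-Glo substrate 1:100 was added after 15 min at room temperature. Luminescence was taken after a further 5 min.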
# [8] = system: CRL-7250; test: Cytotoxic Profiling of Annotated Libraries Using Quantitative High-Throughput Screening (AID 1296008); conditions: Five cell lines viability, CellTiter-Glo ATP luminescence, 48-72 h; max response: hits give low values; also: nearly all actives have a fitted effect of over 60% in size; also: potency is read from the fitted curve at half-maximal effect; as to max response: % is scaled to controls: 0 for no effect and ±100 for the full control effect
# In short: (§1)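 Cells exposed to compounds for 48 or 72 hr at 37 degrees Celsius. Viability read as ATP-coupled luminescence with CellTiter-Glo after 10 min at room temperature.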
# [9] = system: HEK293; test: as above; conditions: Five cell lines viability, CellTiter-Glo ATP luminescence, 48-72 h; max response: hits give low values
# In short: as §1
# [10] = system: HaCat; test: as above; conditions: Five cell lines viability, CellTiter-Glo ATP luminescence, 48-72 h; max response: hits give low values
# In short: as §1
# [11] = system: NIH3T3; test: as above; conditions: Five cell lines viability, CellTiter-Glo ATP luminescence, 48-72 h; max response: hits give low values
# In short: as §1
# [12] = system: C33A; test: Primary qHTS to identify gynecologic anti-cancer compounds using libraries of approved drugs and bioactive compounds (AID 1345084); conditions: Gynecologic cancer cell panel viability, ATPlite luminescence, 48 h; series mostly up to 57.5 µM; also: nearly all actives have a fitted effect of over 55% in size; also: potency is read from the fitted curve at half-maximal effect
# In short: (§2)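 Cells, 1,000 per well, were allowed to settle for 16 h at 37 C before compound addition. Five concentrations were tested for 48 h, and viability was read by ATPlite luminescence after 15 min at room temperature.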
# [13] = system: Es-2; test: as above; conditions: Gynecologic cancer cell panel viability, ATPlite luminescence, 48 h; series mostly up to 57.5 µM
# In short: as §2
# [14] = system: Hek293T; test: as above; conditions: Gynecologic cancer cell panel viability, ATPlite luminescence, 48 h, control line for the selectivity index; series mostly up to 57.5 µM
# In short: as §2
# [15] = system: OV90; test: as above; conditions: Gynecologic cancer cell panel viability, ATPlite luminescence, 48 h; series mostly up to 57.5 µM
# In short: as §2
# [16] = system: PA-1; test: as above; conditions: Gynecologic cancer cell panel viability, ATPlite luminescence, 48 h; series mostly up to 57.5 µM
# In short: as §2
# [17] = system: Tov-21-G; test: as above; conditions: Gynecologic cancer cell panel viability, ATPlite luminescence, 48 h; series mostly up to 57.5 µM
# In short: as §2
# [18] = molecular target: Glutathione peroxidase 1 (Homo sapiens) (UniProt P07203); test: Primary qHTS Assay for Inhibitors of Recombinant Selenoprotein Glutathione Peroxidase 1 (GPX1) (AID 1845191); also: nearly all actives have a fitted effect of over 65% in size; as to activity, negative = inhibition: % is scaled to controls: 0 for no effect and ±100 for the full control effect
# In short: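 GR-coupled assay: compounds preincubated 30 min at room temperature with GPX1, then reaction started with CHP; final 10 nM GPX1, 1 mM GSH, 0.5 mM CHP, 0.5 mM NADPH, 100 nM GR, 0.01% BSA, pH 7.5 Tris buffer. NADPH fluorescence (340/450 nm) read at 0 and 15 min.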
# [19] = system: CASKI; test: Primary qHTS to identify gynecologic anti-cancer compounds using libraries of approved drugs and bioactive compounds (AID 1345084); conditions: Gynecologic cancer cell panel viability, ATPlite luminescence, 48 h; series mostly up to 57.5 µM; also: nearly all actives have a fitted effect of over 55% in size; also: potency is read from the fitted curve at half-maximal effect
# In short: as §2
# [20] = system: Tov112D; test: as above; conditions: Gynecologic cancer cell panel viability, ATPlite luminescence, 48 h; series mostly up to 57.5 µM
# In short: as §2
# Phospholipid hydroperoxide glutathione peroxidase GPX4 (Homo sapiens), sequence (P36969 whole entry, looked up): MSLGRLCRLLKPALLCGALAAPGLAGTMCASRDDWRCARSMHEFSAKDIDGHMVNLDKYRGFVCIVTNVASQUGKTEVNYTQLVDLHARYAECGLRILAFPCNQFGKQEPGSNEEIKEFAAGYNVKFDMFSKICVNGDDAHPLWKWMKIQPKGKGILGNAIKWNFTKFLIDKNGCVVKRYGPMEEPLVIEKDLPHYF
# Glutathione peroxidase 1 (Homo sapiens), sequence (P07203 whole entry, looked up): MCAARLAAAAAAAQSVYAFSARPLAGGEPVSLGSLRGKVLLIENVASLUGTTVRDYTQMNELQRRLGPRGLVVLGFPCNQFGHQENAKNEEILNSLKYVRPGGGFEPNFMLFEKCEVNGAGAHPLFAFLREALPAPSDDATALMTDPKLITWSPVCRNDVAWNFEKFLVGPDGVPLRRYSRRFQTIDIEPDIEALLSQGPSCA
structure (smiles),measurement,setting,value
CNc1ccc2oc(C[C@H]3O[C@@]4(CC[C@H]3C)O[C@H](C(C)C(=O)c3ccc[nH]3)[C@H](C)C[C@H]4C)nc2c1C(=O)O (stereo partly specified),Potency,[1],inactive
same,Potency,[2],16300 nM (active)
same,Potency,[3],14500 nM (active)
same,Potency,[4],inactive
same,outcome,[5],inactive
same,Potency,[6],2380 nM (active)
same,Potency,[7],inactive
same,Potency,[8],5800 nM (active)
same,Potency,[9],1300 nM (active)
same,Potency,[10],7310 nM (active)
same,Potency,[11],3660 nM (active)
same,Potency,[12],11200 nM (active)
same,Potency,[13],10000 nM (active)
same,Potency,[14],8910 nM (active)
same,Potency,[15],12600 nM (active)
same,Potency,[16],4470 nM (active)
same,Potency,[17],11200 nM (active)
CO[C@H]1C[C@H](O[C@H]2CC[C@@]3(C)C(=CCC4C3CC[C@]3(C)[C@@H](C5=CC(=O)OC5)CC[C@]43O)C2)O[C@@H](C)[C@@H]1O[C@@H]1O[C@H](CO[C@@H]2O[C@H](CO)[C@@H](O)[C@H](O)[C@H]2O)[C@@H](O)[C@H](O)[C@H]1O (stereo partly specified),Potency,[1],inactive
same,"activity change, negative = cell killing",[3],-4.53% [at 9.23 µM]
same,Potency,[18],inactive
same,Potency,[4],inactive
same,"activity change, negative = inhibition",[5],0.797% [at 11.6 µM]
same,"activity change, negative = thiol reactive",[6],94.1% [at 11.5 µM]
same,"activity, negative = inhibition",[7],3.27% [at 11.6 µM]
same,max response,[8],-12.8%
same,max response,[9],-7.06%
same,max response,[10],-7.84%
same,max response,[11],-5.72%
same,"activity change, negative = cytotoxicity",[12],5.08% [at 11.6 µM]
same,"activity change, negative = cytotoxicity",[19],22.6% [at 11.6 µM]
same,"activity change, negative = cytotoxicity",[13],-0.369% [at 11.6 µM]
same,"activity change, negative = cytotoxicity",[14],-20.2% [at 11.6 µM]
same,"activity change, negative = cytotoxicity",[15],5.84% [at 11.6 µM]
same,"activity change, negative = cytotoxicity",[16],10.4% [at 11.6 µM]
same,"activity change, negative = cytotoxicity",[17],-1.43% [at 11.6 µM]
same,"activity change, negative = cytotoxicity",[20],-28.4% [at 11.6 µM]
C[C@H](CCC(=O)O)C[C@H](C)C[C@H](C)C(=O)/C=C(\O)[C@H](C)C[C@H](C)C/C=C/[C@@H](C)[C@@H](O)[C@@H](C)[C@@H](O)C[C@@H]1CC[C@@](C)([C@H]2CC[C@@](C)([C@@H](C)O)O2)O1,Potency,[1],inactive
same,Potency,[2],7090 nM (active)
same,Potency,[3],4470 nM (active)
same,Potency,[18],inactive
same,outcome,[5],inactive
same,Potency,[6],inactive
same,Potency,[7],inactive
same,Potency,[8],3170 nM (active)
same,Potency,[9],5020 nM (active)
same,max response,[10],-1.41%
same,Potency,[12],inactive
same,Potency,[19],inactive
same,Potency,[13],inactive
same,Potency,[14],inactive
same,Potency,[16],inactive
same,Potency,[20],inactive
CC1=CC(=O)[C@@H](O)[C@]2(C)C3[C@@H](O)[C@@H]4OC(=O)[C@@H]([C@H]4C)[C@]3(C)C(=O)C[C@@H]12 (stereo partly specified),Potency,[1],inactive
same,Potency,[2],2260 nM (active)
same,Potency,[3],2260 nM (active)
same,Potency,[18],inactive
same,Potency,[4],inactive
same,outcome,[5],inactive
same,Potency,[6],inactive
same,Potency,[7],inactive
same,Potency,[8],3210 nM (active)
same,Potency,[9],2860 nM (active)
same,Potency,[10],11400 nM (active)
same,Potency,[11],3600 nM (active)
same,Potency,[13],8910 nM (active)
same,Potency,[16],2820 nM (active)
C[C@@H]1[C@H](O)[C@@H](C)/C=C/C=C/CC/C=C/C=C/C=C/C=C/[C@H](O[C@H]2O[C@@H](C)[C@H](O)[C@@H](N)[C@H]2O)C[C@@H]2O[C@](O)(C[C@@H](O)[C@H](O)CC[C@@H](O)C[C@@H](O)C[C@@H](O)CC(=O)O[C@H]1C)C[C@H](O)[C@H]2C(=O)O,Potency,[2],inactive
same,Potency,[18],inactive
same,Potency,[4],inactive
same,outcome,[5],inactive
same,Potency,[6],inactive
same,Potency,[7],inactive
same,max response,[8],-12.4%
same,max response,[9],0.0089%
same,outcome,[10],inactive
same,Potency,[12],inactive
same,Potency,[19],inactive
same,Potency,[13],inactive
same,Potency,[14],inactive
same,Potency,[15],inactive
same,Potency,[16],inactive
same,Potency,[17],inactive
same,Potency,[20],inactive
COc1cc(O)c2c(c1)/C=C/C[C@@H](O)[C@@H](O)C(=O)CCC[C@H](C)OC2=O,Potency,[1],inactive
same,Potency,[18],inactive
same,Potency,[4],inactive
same,outcome,[5],inactive
same,Potency,[6],inactive
same,Potency,[7],inactive
same,Potency,[8],14300 nM (active)
same,max response,[9],0.301%
same,max response,[10],-18.3%
same,max response,[11],-5.04%
same,Potency,[12],inactive
same,Potency,[19],inactive
same,Potency,[13],inactive
same,Potency,[14],inactive
same,Potency,[15],inactive
same,Potency,[16],inactive
same,Potency,[17],inactive
same,Potency,[20],inactive
CC(=O)OC[C@]12C[C@H](OC(=O)CC(C)C)C(C)=C[C@H]1O[C@@H]1[C@H](O)C[C@@]2(C)[C@]12CO2,Potency,[1],inactive
same,Potency,[2],632 nM (active)
same,Potency,[3],317 nM (active)
same,Potency,[18],inactive
same,Potency,[4],inactive
same,outcome,[5],inactive [at 25.7 µM]
same,Potency,[6],inactive
same,Potency,[7],inactive
same,Potency,[8],3170 nM (active)
same,Potency,[9],563 nM (active)
same,Potency,[10],6320 nM (active)
same,Potency,[11],893 nM (active)
same,Potency,[12],2820 nM (active)
same,Potency,[13],3980 nM (active)
same,Potency,[14],1000 nM (active)
same,Potency,[15],4470 nM (active)
same,Potency,[16],1000 nM (active)
same,Potency,[17],4470 nM (active)
same,Potency,[20],2240 nM (active)
CC(=O)OC[C@]12C[C@H](OC(=O)CC(C)C)C(C)=C[C@H]1O[C@@H]1[C@H](O)[C@@H](OC(C)=O)[C@@]2(C)[C@@]12CO2,Potency,[1],inactive
same,Potency,[2],22.4 nM (active)
same,Potency,[3],10 nM (active)
same,Potency,[18],inactive
same,Potency,[4],inactive
same,outcome,[5],inactive [at 25.7 µM]
same,Potency,[6],inactive
same,Potency,[7],inactive
same,Potency,[8],89.3 nM (active)
same,Potency,[9],22.4 nM (active)
same,Potency,[10],224 nM (active)
same,Potency,[11],50.2 nM (active)
same,Potency,[19],199 nM (active)
same,Potency,[13],100 nM (active)
same,Potency,[14],112 nM (active)
same,Potency,[15],2510 nM (active)
same,Potency,[17],224 nM (active)
same,Potency,[20],224 nM (active)
COc1cc(N2CCN(C)CC2)ccc1N,Potency,[1],inactive
same,Potency,[18],inactive
same,Potency,[4],inactive
same,outcome,[5],inactive
same,Potency,[6],1190 nM (active)
same,Potency,[7],inactive
same,max response,[8],0.376%
same,max response,[9],-21.4%
same,max response,[10],1.34%
same,max response,[11],-6.74%
same,Potency,[12],inactive
same,Potency,[19],inactive
same,Potency,[13],inactive
same,Potency,[14],inactive
same,Potency,[15],inactive
same,Potency,[16],inactive
same,Potency,[17],inactive
same,Potency,[20],inactive
